Sampled rows, rich in hits. Any-hit rate of the full collection: about 5.2%.
Tau fibril ThT: inhibitors of human tau fibril formation, thioflavin T binding | recombinant tau K18 P301L, heparin-induced fibrillization, ThT fluorescence | Potency, µM (series often up to 57.4 µM), hits mostly inhibitors | 270,000 tested, 2.1% active; further: nearly all actives have a fitted effect of over 55% in size
Target sequence (P10636 561-689 P618L limits assumed): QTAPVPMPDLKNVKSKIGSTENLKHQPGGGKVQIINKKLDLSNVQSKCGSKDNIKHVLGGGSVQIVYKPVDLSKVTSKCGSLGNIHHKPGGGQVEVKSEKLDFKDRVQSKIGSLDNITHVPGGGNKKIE
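Aggregation was driven by heparin (20 uM final) acting on recombinant tau […] bearing P301L in 100 mM sodium acetate pH 7; fibrils were detected with Thioflavin T.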
Sfp inh: Sfp phosphopantetheinyl transferase inhibition | Biochemical Sfp PPTase activity, qHTS | Potency, µM, actives largely listed as inhibitors | AID 1490 | 310,000 tested, 3.5% active;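 further: the enzyme is Sfp with the accession as filed and its product quenches rhodamine fluorescence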
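Fluorescence-quenching assay: 15 nM Sfp-PPTase preincubated 15 min at room temperature with compound, then 5 uM rhodamine-CoA and 12.5 uM BHQ-2-labelled YbbR peptide added. Fluorescence (ex 525/em 598 nm) read at start and after 30 min; difference gives rate.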
Coupling enz: counter-screen for Giardia aldolase inhibitors: coupling enzyme system; coupling enzyme system counterscreen, AmpLite Red fluorescence; activity change, negative = inhibition, % at 58.2 µM, hits read low; 290,000 tested, 0.67% active; in the data active means activity change below about -30%
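Final compound at 57.5 uM, incubated 10 min at RT with coupling enzyme reagent (glyceraldehyde-3-phosphate), then 20 min with substrate and AmpLite Red detection. Fluorescence read at 525/598 nm; tests interference with the coupling assay, not aldolase inhibition.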
Tau fibril FP: inhibitors of human tau fibril formation; 280,000 tested, 0.39% active; Potency, µM (titrated, usually from 57.7 µM), usual class: inhibitors; K18 P301L tau heparin fibrillization, Alexa594 FP, 6 h; AID 1468; further: nearly all actives have a fitted effect of over 55% in size
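FP of Alexa 594-tau after heparin (20 uM) induction. Substrate: human K18 P301L, 15 uM unlabeled, 0.24 uM labeled. Buffer 100 mM sodium acetate pH 7. 6 hr, 37 C.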
Tau fluor counter: counter-screen for tau fibril formation inhibitors. tau K18 P301L Alexa594 fluorescence, heparin fibrillization. Potency, µM (top dose mostly 57.7 µM). 280,000 tested, 0.93% active; further: nearly all actives have a fitted effect of over 55% in size
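Human tau K18 P301L (15 uM unlabeled, 0.24 uM Alexa 594-labeled) in 100 mM sodium acetate pH 7 with 20 uM heparin, 6 hr at 37 C. ThT 30 uM added, 1 hr ambient; Alexa 594 FP and total fluorescence read at 555/632 nm.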
A number is an active result; 0 = inactive; ? = inconclusive; - = no result given; ! = not active in a repeat; [ ] = remark or other dose. Unless noted, the call rests on the fitted dose curve; in most records, active means well fitted curve in the direction sought with a large enough effect; inconclusive means small, poorly fitted or top-dose-only effect, or another doubt; inactive means no such curve, though single readings can be large; an effect the other way counts as inactive or inconclusive.

SMILES	Tau fibril ThT	Sfp inh	Coupling enz	Tau fibril FP	Tau fluor counter
O=C1NC(c2ccc(Cl)c([N+](=O)[O-])c2)Nc2ccccc21 (centres undefined)	0	0	0	0	0
CC(=O)N1CCc2cc(Br)cc(S(=O)(=O)N3CCN(c4cc(C)ccc4C)CC3)c21	0	-	-	?	0
Cc1cccc(OCc2n(CC(=O)OC3CC(C)CCC3C(C)C)c3ccccc3[n+]2C)c1 (centres undefined)	?	25µM	0	0	0
CC(=O)N1CCN(c2ccccc2NC(=O)Cc2ccc(Cl)cc2)CC1	0	0	0	0	0
CSc1ccc(/C=N/NC(=O)CNc2ccc3ccccc3c2)cc1	5µM	0	0	0	14µM[quencher]
CCCN(CCC)CCCNC(=O)Cn1cnc2onc(-c3ccc(F)cc3)c2c1=O	0	-	-	0	0
Cc1cc(C)n(-c2nc3cc(Cl)c(Cl)cc3nc2Nc2ccc(F)cc2C)n1	0	-	-	0	0
COc1ccc(/C=C/C(=O)NCC2COc3ccccc3O2)cc1OC (centres undefined)	?	0	0	0	0
Cc1cc(-c2nn(-c3ccccc3F)cc2CN2CCCC(O)C2)c(C)s1 (centres undefined)	0	0	0	0	0
COc1ccc(COC(=O)N/N=C2/C[C@@H](O)[C@@H](O)[C@@H]3[C@@H]4C(=O)N(C5CCCCC5)C(=O)[C@H]4CC[C@@H]23)cc1	0[11.5 µM]	0	0	0[11.6 µM]	0[11.6 µM]
COC(=O)c1ccccc1NC(=O)CSc1nc(-c2ccccc2)cc(C(F)(F)F)n1	0	-	-	0	0
Cc1cc(O)c(/C=N/Nc2ccc(F)cc2)c(=O)o1	0	79.4µM	0	0	0
Cc1cccc(N=Cc2cc3c(cc2[N+](=O)[O-])OCO3)c1	10µM	0	-	?	?
OCc1cc(C(O)CNCCCCCCOCCCCc2ccccc2)ccc1O (centres undefined)	0	56µM!	0	0	0
CCCCCSc1nnc2c(n1)[nH]c1c(C)cccc12	0	-	-	0	0
Cc1ccc(C2C(C(=O)c3cc4ccccc4o3)=C(O)C(=O)N2CCN2CCOCC2)o1 (centres undefined)	?	50.1µM	0	0	0
COc1ccccc1NC(=O)c1sc2nc(-c3ccco3)ccc2c1N	?	0	0	0	?
O=C1NN(c2ccccc2)C(=O)/C1=C/c1ccc(Sc2cccc3ccccc23)o1	12.6µM	?	0	?	14.1µM[quencher]
CC12CN3CC(C)(CN(C1)C3c1c[nH]c3ccccc13)C2=O (centres undefined)	0	0	0	0	0
Cc1ccc2c(CC(=O)Nc3cccc(Cl)c3C)coc2c1	0	-	-	0	0
Cc1ccc(S(=O)(=O)N2CCCCC2C(=O)N2CCN(C)CC2)cc1 (centres undefined)	16µM	0	0	?	0
NC(Cc1cccc(-c2ccccc2CP(=O)(O)O)c1)C(=O)O (centres undefined)	0	-	-	0	0
CN(C(=O)c1cnc(N2CCOCC2)c2ccccc12)c1ccccc1F	0	-	-	0	0
Nc1ccc(-c2nc3ccc(N)cc3[nH]2)cc1	?	0	0	0	?
O=[N+]([O-])c1cc(Cl)ccc1N1CCCC1	0	0	0	0	0
SMILES	Tau fibril ThT	Sfp inh	Coupling enz	Tau fibril FP	Tau fluor counter
Cn1cnc2nc(NCCO)nc(NCc3ccccc3)c21	0	0	-	0	0
CCN(CC)CCCN1C=C2C(=O)C(C)(OC(=O)CCC(=O)OC)C(=O)C(Br)=C2C=C1c1ccc(OC)cc1 (centres undefined)	0[11.5 µM]	0	0	0[11.6 µM]	0[11.6 µM]
CCCCNC(=O)c1cnn2c(C)c(Cc3c(C)cc(C)cc3C)c(C)nc12	?	-	-	0	0
COc1ccc(C2NC(=O)C(C#N)=C(S)N2c2ccc(C)cc2)cc1OC (centres undefined)	32µM	32µM	0	?	0
O=c1c2cc(NC(=S)N3CCC(N4CCCCC4)CC3)ccc2nc2n1CCCCC2	0	79.4µM	0	0	0
CCN1/C(=C/C=C/C=C/c2sc3ccccc3[n+]2CC)Sc2ccccc21	4µM	45µM	0	18µM	16µM[quencher]
Cn1cc([N+](=O)[O-])c(C(=O)Nc2ccc(-c3nc4ccccc4[nH]3)cc2)n1	?	0	0	0	0
COc1ccc(-c2nc(CSCC(=O)NCCC(C)C)c(C)o2)cc1OC	0	-	-	0	0
Nc1c(C(=O)Nc2ccccc2Br)sc2nc(-c3cccs3)ccc12	?	-	-	?	3.2µM[quencher]
COc1cc(CNCCN2CCOCC2)ccc1OCC(=O)NC(C)(C)C	0	71µM	0	0	0
CCC(=O)/C=C1/Sc2ccc(OC)cc2N1CC	?	0	0	0	0
COc1cc(/C=C2\S/C(=N/S(=O)(=O)c3ccccc3)NC2=O)c([N+](=O)[O-])cc1OC	14µM	?	0	?	?
CCCCCC(=O)Nc1sc(C)c(C)c1C#N	0	79µM	0	0	0
COc1ccc(N2CCN(CCCNC(=O)c3c(C)nn(-c4ccc(F)cc4)c3-n3cccc3)CC2)cc1	?	-	-	0	0
CN(C)C(=O)/N=N/C(=O)N(C)C	7.9µM	-	-	14µM	0
Nc1c[n+](N2CCOCC2)no1	7.1µM	0	0	?	0
O=C(O)C1CCC(NSc2ccccc2[N+](=O)[O-])CC1 (centres undefined)	16µM	0	0	18µM	0
CCN(CC)C(=O)COc1ccc(/C(C)=N/Nc2ncc(Cl)cc2Cl)cc1	?	79.4µM	0	0	0
CC(=O)c1c(O)cccc1O	-	25µM	0	-	-
Cc1nn2c(-c3ccco3)ccnc2c1-c1ccc(Cl)cc1	?	-	-	?	0
C1CCCCCC(=NNc2nn[nH]n2)CCCCC1	0	39.8µM	0	0	0
Cc1ccc2occ(CC(=O)Nc3ccc(Cl)c(C(F)(F)F)c3)c2c1	0	-	-	14µM	?
COc1cc([N+](=O)[O-])cc(/C=N/NC(=O)c2ccc(C)nc2)c1O	11µM	0	0	0	0
COC(=O)N/N=C/c1cn(CC(C)COc2ccccc2)c2ccccc12 (centres undefined)	?	0	0	?	14µM[quencher]
CC(=O)Nc1cccc(-c2csc(Nc3cc(C)ccn3)n2)c1	?	0	0	0	18µM[quencher]

Screens as filed in PubChem BioAssay.
